Reference: PubChem BioAssay (NCI)
Where “and” joins values, the source holds several entries; their conditions need not be identical. Equal entries are not always repeated. Compounds without any hit were thinned out: in the full panel of roughly 79,000, 15% have a hit. The source holds several records for some structures; these can differ, active in one and inactive in another. Calls of active or inactive are those of the source. Cut-off read from the data, not from the text of the source: active = growth inhibition above about 70%; inactive = the rest.

How the values were obtained:
[1] = NCI Yeast Anticancer Drug Screen. Data for the rad50 strain (AID 155);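 note: 0% = growth of vehicle-only cultures of the same strain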; details: S. cerevisiae rad50 strain growth inhibition, stronger effect = higher value
In short: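 A DNA repair-deficient yeast mutant serves as the test organism; compound-induced growth inhibition is calculated against vehicle-treated cells.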

[2] = NCI Yeast Anticancer Drug Screen. Data for the mec2-1 strain (AID 157); details: S. cerevisiae mec2-1 strain, stronger effect = higher value
In short: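 Test agents were screened against the mec2-1 yeast strain, with defined DNA repair or cell cycle alteration. Growth was scored as inhibition against vehicle-only controls.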

[3] = NCI Yeast Anticancer Drug Screen. Data for the sgs1 mgt1 strain (AID 161);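 note: 0% = growth of cultures given vehicle only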; details: S. cerevisiae sgs1 mgt1 strain, stronger effect = higher value
In short: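 Mutant yeast exposed to compound; growth scored against vehicle-only wells.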

[4] = NCI Yeast Anticancer Drug Screen. Data for the cln2 rad14 strain (AID 165);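 note: 0% = growth equal to vehicle treated cultures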; details: S. cerevisiae cln2 rad14 strain, stronger effect = higher value
In short: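 Growth of compound-exposed yeast (cln2 rad14 genotype) measured and expressed as inhibition relative to vehicle.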

[5] = NCI Yeast Anticancer Drug Screen. Data for the mlh1 rad18 strain (AID 175); details: S. cerevisiae mlh1 rad18 strain growth inhibition, stronger effect = higher value
In short: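 In this whole-cell yeast screen, a strain with altered DNA damage repair is challenged with compound, and its growth is measured against matched vehicle-treated controls.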

[6] = NCI Yeast Anticancer Drug Screen. Data for the bub3 strain (AID 167); details: S. cerevisiae bub3 mutant strain, stronger effect = higher value
In short: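 Inhibition values come from growth of compound-treated mutant yeast normalised to vehicle-treated controls.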

[7] = at 5.0 µM (retest, dose inferred, filed as 0.5)
[8] = at 50.0 µM (retest, dose inferred, filed as 5.0)

Row | Compound | growth inhibition [1, 7] | growth inhibition [1, 8] | growth inhibition ([1]; at 50.0 µM) | growth inhibition [2, 7] | growth inhibition [2, 8] | growth inhibition ([2]; at 50.0 µM) | growth inhibition [3, 7] | growth inhibition [3, 8] | growth inhibition ([3]; at 50.0 µM) | growth inhibition [4, 7] | growth inhibition [4, 8] | growth inhibition ([4]; at 50.0 µM) | growth inhibition [5, 7] | growth inhibition [5, 8] | growth inhibition ([5]; at 50.0 µM) | growth inhibition [6, 7] | growth inhibition [6, 8] | growth inhibition ([6]; at 50.0 µM)
1 | O=C1/C(=C/c2ccc(Cl)cc2)CNC/C1=C\c1ccc(Cl)cc1 | 83% (active) and 48% (inactive) | 79% (active) and 71% (active) | 76.7% (active) and 86.2% (active) | 76% (active) and 48% (inactive) | 87% (active) and 78% (active) | 81.8% (active) and 89.5% (active) | 88% (active) and 58% (inactive) | 88% (active) and 91% (active) | 87.2% (active) and 86.7% (active) | 69% (inactive) and 44% (inactive) | 85% (active) and 73% (active) | 83.8% (active) and 83.5% (active) | 91% (active) and 66% (inactive) | 75% (active) and 88% (active) | 81.2% (active) and 79.2% (active) | – | – | –
2 | C=CCCC(=O)O | 6% (inactive) | 7% (inactive) | 1.25% (inactive) and 2.45% (inactive) | 7% (inactive) | 2% (inactive) | -2.15% (inactive) and -0.6% (inactive) | 5% (inactive) | 3% (inactive) | -11.3% (inactive) and 4.3% (inactive) | 4% (inactive) | 4% (inactive) | 54.4% (inactive) and 5.75% (inactive) | 0% (inactive) | 2% (inactive) | -40.5% (inactive) and 0.95% (inactive) | – | – | –
3 | CCCC1=CCCC1 | 2% (inactive) | 8% (inactive) | 91.1% (active) | 2% (inactive) | -6% (inactive) | 92.5% (active) | -1% (inactive) | 1% (inactive) | 50.9% (inactive) | 0% (inactive) | 2% (inactive) | 50% (inactive) | 0% (inactive) | 5% (inactive) | 50.2% (inactive) | 1% (inactive) | 1% (inactive) | 96.8% (active)
4 | O=C1c2ccccc2C(=O)c2c(O)c(O)cc(O)c21 | 97% (active) | 97% (active) | 88.5% (active) and 11.4% (inactive) | 99% (active) | 98% (active) | 86.2% (active) and -3.5% (inactive) | 98% (active) | 97% (active) | 86% (active) and 14.2% (inactive) | 59% (inactive) | 95% (active) | 72.4% (active) and 9.2% (inactive) | 99% (active) | 97% (active) | 85.5% (active) and 25% (inactive) | – | – | –
5 | Cc1n(Cc2ccccc2)c2c([n+]1C)C(=O)c1ccccc1C2=O | 44% (inactive) | 97% (active) | 86.2% (active) | 50% (inactive) | 98% (active) | 91.8% (active) | – | – | – | 34% (inactive) | 92% (active) | 89.2% (active) | 78% (active) | 97% (active) | – | 72% (active) | 98% (active) | 89.2% (active)
6 | CCc1nc(N)nc(N)c1-c1ccc(Cl)c(N=[N+]=[N-])c1 | 41% (inactive) | 40% (inactive) | 6.65% (inactive) and 71.2% (active) | 18% (inactive) | 21% (inactive) | -15.3% (inactive) and 65.5% (inactive) | 56% (inactive) | 54% (inactive) | -0.8% (inactive) and 61.6% (inactive) | 18% (inactive) | 28% (inactive) | -6.55% (inactive) and 62.5% (inactive) | 65% (inactive) | 62% (inactive) | -1.7% (inactive) and 27.7% (inactive) | 30% (inactive) | 26% (inactive) | 6.35% (inactive) and 54.5% (inactive)
7 | O=C(NC(C(=O)O)c1ccccc1)OCc1ccccc1 (configuration not stated) | -3% (inactive) | -3% (inactive) | -3% (inactive) and -15.4% (inactive) and 0.9% (inactive) | 1% (inactive) | 0% (inactive) | -28.1% (inactive) and -22.8% (inactive) and 0.9% (inactive) | – | – | – | 1% (inactive) | -2% (inactive) | -12.2% (inactive) and 88% (active) | 3% (inactive) | -1% (inactive) | -7.9% (inactive) and 2.55% (inactive) and 48.3% (inactive) | -1% (inactive) | -2% (inactive) | -8.4% (inactive) and 21.4% (inactive)
8 | C=CCNC(=O)c1ccccc1SC(C)=O | 14% (inactive) | 99% (active) | 88.9% (active) | 33% (inactive) | 99% (active) | 91.5% (active) | 20% (inactive) | 99% (active) | 89% (active) | 23% (inactive) | 96% (active) | 72% (active) | 18% (inactive) | 99% (active) | 89.3% (active) | – | – | –
9 | Nc1ccc2c3c(cccc13)C(=O)N(CCCBr)C2=O | 9% (inactive) | 98% (active) | 92.9% (active) | -5% (inactive) | 67% (inactive) | 0.7% (inactive) | -17% (inactive) | 80% (active) | 55.4% (inactive) | 16% (inactive) | 88% (active) | 45.1% (inactive) | 32% (inactive) | 94% (active) | 82.8% (active) | 6% (inactive) | 78% (active) | 5.15% (inactive)
10 | CCOC(=O)C(Cc1ccccc1[N+](=O)[O-])C(=O)OCC | -5% (inactive) | -33% (inactive) | 5.4% (inactive) | -27% (inactive) | -5% (inactive) | -3.7% (inactive) | -21% (inactive) | 3% (inactive) | 28.6% (inactive) | 17% (inactive) | 10% (inactive) | 7.75% (inactive) | 0% (inactive) | -22% (inactive) | 20.5% (inactive) | – | – | –
11 | Oc1ccccc1C=Nc1ccccc1N=Cc1ccccc1O | -16% (inactive) and -2% (inactive) | 68% (inactive) and 96% (active) | 85% (active) and 81.4% (active) | -34% (inactive) and -4% (inactive) | 98% (active) and 85% (active) | 78.9% (active) and 89% (active) | -12% (inactive) and -1% (inactive) | 76% (active) and 91% (active) | 67.8% (inactive) and 91.3% (active) | 7% (inactive) and -12% (inactive) | 39% (inactive) and 95% (active) | 59.5% (inactive) and 8.6% (inactive) | -17% (inactive) and -4% (inactive) | 98% (active) and 97% (active) | 76.3% (active) and 93% (active) | 14% (inactive) and -3% (inactive) | 52% (inactive) and 86% (active) | 67% (inactive) and 87.2% (active)
12 | NC1=C(Cl)C(=O)c2ccccc2C1=O | 6% (inactive) and 9% (inactive) | 97% (active) and 99% (active) | 87.5% (active) and 98.2% (active) | 0% (inactive) and -30% (inactive) | 93% (active) and 98% (active) | 79.8% (active) and 93.6% (active) | 7% (inactive) and 10% (inactive) | 95% (active) and 97% (active) | 91.4% (active) and 97.8% (active) | 15% (inactive) and 4% (inactive) | 61% (inactive) and 97% (active) | 76.7% (active) and 78.8% (active) | 8% (inactive) and 7% (inactive) | 96% (active) and 98% (active) | 88.5% (active) and 95.5% (active) | – | – | –
13 | CC(C)C1=CC23CCC4C(C)(C(=O)O)CCCC4(C)C2CC1C1C(=O)OC(=O)C13 (configuration not stated) | 93% (active) | 99% (active) | 99.3% (active) and 99.5% (active) | 96% (active) | 100% (active) | 99.5% (active) and 99.7% (active) | 87% (active) | 100% (active) | 99.6% (active) and 49.5% (inactive) | 85% (active) | 99% (active) | 99% (active) and 98.5% (active) | 90% (active) | 99% (active) | 99.4% (active) and 99.5% (active) | – | – | –
14 | CCCCCCCCCCCCN1C(=O)[N+](C)(C)N=C1[O-] | 6% (inactive) | 41% (inactive) | 98.7% (active) | 4% (inactive) | 49% (inactive) | 99.3% (active) | 7% (inactive) | 60% (inactive) | 99.1% (active) | -4% (inactive) | 21% (inactive) | 97.5% (active) | 4% (inactive) | 49% (inactive) | 99.1% (active) | 4% (inactive) | 34% (inactive) | 98.9% (active)
15 | CCOC(=O)[C@H]1Nc2ccc([N+](=O)[O-])cc2C2c3ccccc3CC21 (some centres not stated) | 32% (inactive) | 91% (active) | 80.3% (active) | -11% (inactive) | 48% (inactive) | 87.8% (active) | 24% (inactive) | 93% (active) | 91.2% (active) | 8% (inactive) | 91% (active) | 86.3% (active) | 17% (inactive) | 90% (active) | 84% (active) | – | – | –
16 | CCCCCCCCCCCCCCCCOP(=O)(O)OCC(NC(C)=O)C(=O)O (configuration not stated) | -2% (inactive) | 100% (active) | 99.2% (active) | 17% (inactive) | 100% (active) | 99.5% (active) | 4% (inactive) | 95% (active) | 99.3% (active) | 37% (inactive) | 99% (active) | 99.3% (active) | -1% (inactive) | 99% (active) | 99.4% (active) | 1% (inactive) | 97% (active) | 99.5% (active)
